We go through 50 sequences from the supplement of paper PMC3545927.

This is one part of the list. How many sequences the whole screen found active is unknown.

The target in the experiment is furin, P09958. The experiment can be described thus: furin cleavage Z-score vs untreated control; higher = more cleavage, active = 3.5 or more, inactive = 1 or less, 8 variable residues between constant flanks. An outline of the steps:
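Furin-free reactions served as the baseline for the cleavage Z-score, which is the log read count lowess-adjusted and scaled by median absolute deviation. Counts came from released DNA, adapter-tagged by PCR and sequenced. Purified furin had cut 8-mer peptides fused to a cDNA oligonucleotide on magnetic beads during 7.5, 15 or 30 min at 1:10 enzyme:substrate.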
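Also: purified furin at 1:10 enzyme:substrate in 50 mM HEPES pH 7.5.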

furin, P09958, sequence (P09958 whole entry, the tested form may be a part): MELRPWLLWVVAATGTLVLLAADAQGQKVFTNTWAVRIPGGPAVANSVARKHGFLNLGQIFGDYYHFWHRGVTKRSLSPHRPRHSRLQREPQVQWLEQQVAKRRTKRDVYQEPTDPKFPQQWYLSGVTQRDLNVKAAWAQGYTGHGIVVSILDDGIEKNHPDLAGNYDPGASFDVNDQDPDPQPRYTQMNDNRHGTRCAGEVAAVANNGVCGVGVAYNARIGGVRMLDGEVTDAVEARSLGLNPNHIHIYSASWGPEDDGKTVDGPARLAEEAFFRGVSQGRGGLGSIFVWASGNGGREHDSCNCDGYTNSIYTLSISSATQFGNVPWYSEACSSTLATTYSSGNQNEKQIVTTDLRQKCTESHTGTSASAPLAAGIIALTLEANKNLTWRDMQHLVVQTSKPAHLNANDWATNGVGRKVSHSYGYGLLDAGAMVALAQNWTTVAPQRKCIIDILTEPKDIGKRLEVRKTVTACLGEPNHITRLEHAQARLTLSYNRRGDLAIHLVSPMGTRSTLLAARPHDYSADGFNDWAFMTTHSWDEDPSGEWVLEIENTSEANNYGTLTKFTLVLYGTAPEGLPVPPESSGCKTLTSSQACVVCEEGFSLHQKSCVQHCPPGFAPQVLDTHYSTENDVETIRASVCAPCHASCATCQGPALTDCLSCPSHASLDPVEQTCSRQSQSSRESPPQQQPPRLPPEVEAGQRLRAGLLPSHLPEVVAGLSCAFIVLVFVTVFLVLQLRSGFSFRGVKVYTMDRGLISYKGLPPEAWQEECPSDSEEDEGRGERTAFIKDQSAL

CANDCPNSSIAGNASASA [HC263]: the “furin cleavage Z-score” value is, setting by setting: (7.5 min) 0.567 (inactive); (15 min) 0.0331 (inactive); (30 min) -0.164 (inactive).

Consider CARVLRENGKAGNASASA [FS-3119], for which the “furin cleavage Z-score” value was 0.679 (inactive) (7.5 min), -0.235 (inactive) (15 min) and 0.807 (inactive) (30 min).

Regarding CAREKRKNRTAGNASASA [FS-1888], the “furin cleavage Z-score” value was 0.751 (inactive) (7.5 min), 1.62 (15 min) and -0.32 (inactive) (30 min).

Regarding CARNKREDRTAGNASASA [FS-2727], the “furin cleavage Z-score” value was 11.9 (active) (7.5 min), 12.6 (active) (15 min) and 8.05 (active) (30 min).

Turning to CARNKRESGKAGNASASA [FS-1757], the “furin cleavage Z-score” value reads like this: (7.5 min) 8.44 (active); (15 min) 9.42 (active); (30 min) 7.75 (active).

For the sequence CAREKKVTRTAGNASASA [FS-2914], the “furin cleavage Z-score” value was -1.91 (inactive) (7.5 min), -0.133 (inactive) (15 min) and 0.367 (inactive) (30 min).

With CATAILSSLTAGNASASA [HC1133], the “furin cleavage Z-score” value runs as follows: (7.5 min) -0.0959 (inactive); (15 min) 1.64; (30 min) 1.05.

Take CALDMIAGAHAGNASASA [HC333]: the “furin cleavage Z-score” value was -0.265 (inactive) (7.5 min), -1.79 (inactive) (15 min) and 0.6 (inactive) (30 min).

Regarding CAVVCHSMSYAGNASASA [HC89], the “furin cleavage Z-score” value is, setting by setting: (7.5 min) -0.697 (inactive); (15 min) -0.997 (inactive); (30 min) -0.52 (inactive).

Turning to CACEVLSDFKAGNASASA [HC1153], the “furin cleavage Z-score” value (7.5 min) was -1.16 (inactive), the “furin cleavage Z-score” value (15 min) was -1.03 (inactive) and the “furin cleavage Z-score” value (30 min) is 0.3 (inactive).

CADNKRMARNAGNASASA [FS-984]: the “furin cleavage Z-score” value by setting is: (7.5 min) 5.12 (active); (15 min) 6.32 (active); (30 min) 6.33 (active).

CAPNSRLARNAGNASASA [FS-475]: the “furin cleavage Z-score” value (7.5 min) was 6.58 (active), the “furin cleavage Z-score” value (15 min) was 6.13 (active) and the “furin cleavage Z-score” value (30 min) is 6.41 (active).

On to CADTTIMAKNAGNASASA [HC1438], for which the “furin cleavage Z-score” value by setting is: (7.5 min) 1.51; (15 min) -0.0215 (inactive); (30 min) 0.93 (inactive).

As for CAAASRLARGAGNASASA [FS-211], the “furin cleavage Z-score” value by setting is: (7.5 min) 0.553 (inactive); (15 min) 1.11; (30 min) 0.636 (inactive).

As to CANGFRHARNAGNASASA [FS-466], the “furin cleavage Z-score” value by setting is: (7.5 min) -0.528 (inactive); (15 min) -0.454 (inactive); (30 min) -0.259 (inactive).

Consider CASKKRSNGLAGNASASA [FS-3136], for which the “furin cleavage Z-score” value by setting is: (7.5 min) -1.83 (inactive); (15 min) 0.376 (inactive); (30 min) 2.11.

Take CARELRQLMEAGNASASA [FS-2916]: the “furin cleavage Z-score” value is, setting by setting: (7.5 min) 0.168 (inactive); (15 min) -0.988 (inactive); (30 min) -1.36 (inactive).

Regarding CARLGAVQNEAGNASASA [HC974], the “furin cleavage Z-score” value is, setting by setting: (7.5 min) -1.44 (inactive); (15 min) -1.09 (inactive); (30 min) -2.56 (inactive).

For the sequence CARLYRSLGEAGNASASA [FS-2045], the “furin cleavage Z-score” value reads like this: (7.5 min) 1.86; (15 min) 4.55 (active); (30 min) 4.61 (active).

In the case of CARVKRVLMGAGNASASA [FS-2618], the “furin cleavage Z-score” value is -0.934 (inactive) (7.5 min), -0.615 (inactive) (15 min) and -0.629 (inactive) (30 min).

In the case of CARVKRSLGEAGNASASA [FS-1977], the “furin cleavage Z-score” value by setting is: (7.5 min) 10.7 (active); (15 min) 12.6 (active); (30 min) 9.34 (active).

Consider CAQVRNSTGLAGNASASA [HC257], for which the “furin cleavage Z-score” value is -0.176 (inactive) (7.5 min), 1.49 (15 min) and 0.103 (inactive) (30 min).

For CARVKRSPGLAGNASASA [FS-2387], the “furin cleavage Z-score” value runs as follows: (7.5 min) 10.4 (active); (15 min) 10.3 (active); (30 min) 9.1 (active).

Turning to CARVKRDLVLAGNASASA [FS-2317], the “furin cleavage Z-score” value is, setting by setting: (7.5 min) 8.24 (active); (15 min) 11 (active); (30 min) 9.42 (active).

CARNKKDVNLAGNASASA [FS-2726]: the “furin cleavage Z-score” value reads like this: (7.5 min) 0.881 (inactive); (15 min) 0.588 (inactive); (30 min) 0.399 (inactive).

For CADIWDWICEAGNASASA [HC1150], the “furin cleavage Z-score” value is -0.513 (inactive) (7.5 min), -0.19 (inactive) (15 min) and -1.62 (inactive) (30 min).

With CAEVVTFTWVAGNASASA [HC146], the “furin cleavage Z-score” value reads like this: (7.5 min) -0.177 (inactive); (15 min) -1.31 (inactive); (30 min) -0.383 (inactive).

With CAYGFQYSPGAGNASASA [HC1466], the “furin cleavage Z-score” value is -1.04 (inactive) (7.5 min), 0.304 (inactive) (15 min) and -1.02 (inactive) (30 min).

Turning to CAEVPCHRMSAGNASASA [HC2386], the “furin cleavage Z-score” value is 0.401 (inactive) (7.5 min), 1.85 (15 min) and -1.19 (inactive) (30 min).

As for CAGRTWAQPGAGNASASA [HC197], the “furin cleavage Z-score” value is 0.399 (inactive) (7.5 min), 0.197 (inactive) (15 min) and -2.32 (inactive) (30 min).

Turning to CATHPCSGSWAGNASASA [HC1855], the “furin cleavage Z-score” value is -0.725 (inactive) (7.5 min), 0.134 (inactive) (15 min) and -0.569 (inactive) (30 min).

With CARLRRSLGEAGNASASA [FS-1830], the “furin cleavage Z-score” value is 4.48 (active) (7.5 min), 6.54 (active) (15 min) and 5.36 (active) (30 min).

For the sequence CADSSRSVRPAGNASASA [FS-1518], the “furin cleavage Z-score” value reads like this: (7.5 min) -1.18 (inactive); (15 min) -0.293 (inactive); (30 min) 0.507 (inactive).

CARTPRAVRPAGNASASA [FS-2241]: the “furin cleavage Z-score” value (7.5 min) was 4.95 (active), the “furin cleavage Z-score” value (15 min) was 5.05 (active) and the “furin cleavage Z-score” value (30 min) is 7.16 (active).

Take CARIGRAVRPAGNASASA [FS-1720]: the “furin cleavage Z-score” value is, setting by setting: (7.5 min) 6.17 (active); (15 min) 6.97 (active); (30 min) 7.91 (active).

On to CAREKKSASWAGNASASA [FS-3244], for which the “furin cleavage Z-score” value reads like this: (7.5 min) -1.37 (inactive); (15 min) -1 (inactive); (30 min) 0.389 (inactive).

As to CANDVVCCSMAGNASASA [HC2121], the “furin cleavage Z-score” value is 0.854 (inactive) (7.5 min), 0.345 (inactive) (15 min) and 0.79 (inactive) (30 min).

For CADIMEECSQAGNASASA [HC1804], the “furin cleavage Z-score” value is -0.826 (inactive) (7.5 min), -1.93 (inactive) (15 min) and 0.332 (inactive) (30 min).

CAVEECSQHLAGNASASA [HC1670]: the “furin cleavage Z-score” value (7.5 min) was 0.23 (inactive), the “furin cleavage Z-score” value (15 min) is 0.997 (inactive) and the “furin cleavage Z-score” value (30 min) is -0.342 (inactive).

On to CAELVVCCSMAGNASASA [HC2125], for which the “furin cleavage Z-score” value (7.5 min) was -0.0192 (inactive), the “furin cleavage Z-score” value (15 min) was -0.743 (inactive) and the “furin cleavage Z-score” value (30 min) is -0.249 (inactive).

In the case of CAVLARMMRPAGNASASA [FS-966], the “furin cleavage Z-score” value runs as follows: (7.5 min) -0.155 (inactive); (15 min) 0.612 (inactive); (30 min) -0.556 (inactive).

Consider CARMIRRRRYAGNASASA [FS-1652], for which the “furin cleavage Z-score” value (7.5 min) was 10.9 (active), the “furin cleavage Z-score” value (15 min) is 13.2 (active) and the “furin cleavage Z-score” value (30 min) is 9.13 (active).

Regarding CAVVKRPRRYAGNASASA [FS-314], the “furin cleavage Z-score” value (7.5 min) was 9.96 (active), the “furin cleavage Z-score” value (15 min) was 10.8 (active) and the “furin cleavage Z-score” value (30 min) is 10 (active).

Take CARMIRTNEAAGNASASA [FS-3000]: the “furin cleavage Z-score” value is, setting by setting: (7.5 min) 0.282 (inactive); (15 min) 0.0077 (inactive); (30 min) 0.743 (inactive).

As to CAVVKCSMSYAGNASASA [HC2034], the “furin cleavage Z-score” value reads like this: (7.5 min) 0.0381 (inactive); (15 min) 0.000409 (inactive); (30 min) 0.298 (inactive).

Turning to CAVVCCSMRYAGNASASA [HC2073], the “furin cleavage Z-score” value is 0.763 (inactive) (7.5 min), 0.207 (inactive) (15 min) and 0.313 (inactive) (30 min).

For CAVLHRRRRYAGNASASA [FS-891], the “furin cleavage Z-score” value (7.5 min) is 9.61 (active), the “furin cleavage Z-score” value (15 min) is 10.5 (active) and the “furin cleavage Z-score” value (30 min) was 9.16 (active).

On to CAKRWRRRRYAGNASASA [FS-1350], for which the “furin cleavage Z-score” value by setting is: (7.5 min) 10.3 (active); (15 min) 12 (active); (30 min) 9.1 (active).

For the sequence CAVLEDGVNYAGNASASA [HC239], the “furin cleavage Z-score” value is -0.545 (inactive) (7.5 min), -2.21 (inactive) (15 min) and 0.0229 (inactive) (30 min).

Regarding CAHRSRDGRYAGNASASA [FS-797], the “furin cleavage Z-score” value by setting is: (7.5 min) 0.199 (inactive); (15 min) 1.41; (30 min) 0.834 (inactive).
